KB-3-1 cytotox: qHTS assay for MDR1-selective chemotherapeutics: Primary screen using the parental adenocarcinoma cell KB-3-1 | actives 1.4% (n = 400,000) | AID 1347075, 2019 | Potency, µM (series often up to 46.1 µM), actives largely listed as cytotoxic | KB-3-1 viability, CellTiter-Glo ATP luminescence, 72 h; note: % is set by controls: 0 for no effect and ±100 for the full control effect; nearly all actives have a fitted effect of over 60% in size
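Parental KB-3-1 adenocarcinoma cells in phenol-red-free DMEM with 10% FBS were pin-treated with compounds at several concentrations, incubated 72 h at 37 °C, and viability read by CellTiter-Glo luminescence; concentration-effect curves were fitted after normalization.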
HT1080 IDH1KD tx: qHTS for induction of synthetic lethality in tumor cells producing 2HG: qHTS for the HT-1080-IDH1KD cell line; HT-1080 IDH1 knockdown viability, ATP luminescence, 48 h; Potency, µM (series often up to 46.1 µM), inactives show at the top dose activity, negative = toxicity, hits mostly cytotoxic; actives 2% (n = 360,000); AID 686971, 2013;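 note: 0% = DMSO wells and -100% = cell-free medium wells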
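Using the IDH1-knockdown HT-1080 line run in the same batch and compound series as the NT line, viability after 48 h at 37 °C was determined by CellTiter-Glo luminescence and expressed as % activity.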
MCF10A rerep: A quantitative high throughput screen for small molecules that induce DNA re-replication in MCF 10a normal breast cells; actives 2.9% (n = 350,000); Potency, µM (top dose mostly 46.1 µM), inactives show top-dose activity, positive = re-replication, usual class: activators; AID 624296, 2012; MCF 10A DNA re-replication, Hoechst nuclear intensity, 48 h; note: % of control where 0% means no effect; nearly all actives have a fitted effect of over 50% in size
HT1080NT lethal: qHTS for induction of synthetic lethality in tumor cells producing 2HG: qHTS for the HT-1080-NT fibrosarcoma cell line. actives 1.6% (n = 360,000). HT-1080-NT fibrosarcoma viability, CellTiter-Glo ATP luminescence, 48 h. AID 686970, 2013. Potency, µM (titrated, usually from 46.1 µM), for inactives: at the highest dose activity, negative = less viability, actives largely listed as cytotoxic;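 note: NT is the 2HG producing partner of a matched IDH1 knockdown line; 0% = DMSO-treated cells and -100% = media-only wells without cells; nearly all actives have a fitted effect of over 55% in size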
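Read-out is CellTiter-Glo luminescence after 10 minutes at room temperature, following 48 hours' compound treatment of HT-1080-NT cells (750 cells/well, RPMI, 5% FBS, 37 degrees C).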
SW480 rereplic: A quantitative high throughput screen for small molecules that induce DNA re-replication in SW480 colon adenocarcinoma cells; SW480 DNA re-replication, Hoechst DNA content imaging, 48 h; Potency, µM (series often up to 46.1 µM), for inactives: at the top dose re-replication activation, most hits filed as activators; actives 1.8% (n = 340,000); AID 624297, 2012; note: % of control where 0% means no effect; nearly all actives have a fitted effect of over 55% in size
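Quantitative HTS format with DMSO vehicle controls; 48 hr drug incubation at 37 C, then 40 min Hoechst staining and scanning imager measurement at 405 nm excitation.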
KB-V1 cytotox: qHTS assay for MDR1-selective chemotherapeutics: Primary screen using the drug-selected MDR subline cells KB-V1; Potency, µM (doses to about 46.1 µM), most hits filed as cytotoxic; actives 3.4% (n = 400,000); KB-V1 MDR cells viability, CellTiter-Glo, 72 h; note: % is set by controls: 0 for no effect and ±100 for the full control effect; nearly all actives have a fitted effect of over 60% in size
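qHTS viability screen in drug-selected KB-V1 MDR cells: 72 h compound treatment at 37 degrees C, ATP luminescence end point.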
* marks the source's active call; other numbers are inactive results. An excerpt weighted towards active compounds, which were near 7.9% of everything screened. Calls come from the whole dose curve; as a rule, active = well fitted curve in the direction sought with a large enough effect; inconclusive = small, poorly fitted or top-dose-only effect, or another doubt; inactive = no such curve, though single readings can be large; an effect the other way counts as inactive or inconclusive. Potency is the fitted concentration of half-maximal effect.

`Cc1ccc(C)c(N2CCN(CCCNC(=O)c3ccc4nc(N5CCC(C)CC5)sc4c3)CC2)c1` gave KB-3-1 cytotox 21µM* and KB-V1 cytotox inconclusive.
`CCN(CC)Cc1c(O)c(Cl)cc2c(C)cc(=O)oc12` gave KB-3-1 cytotox inactive, HT1080 IDH1KD tx 2%, MCF10A rerep inconclusive, HT1080NT lethal 2%, SW480 rereplic 1% and KB-V1 cytotox inactive.
N#Cc1cccc(NC(=O)CNc2cccc(S(=O)(=O)N3CCCC3)c2)c1 was read as KB-3-1 cytotox inconclusive, HT1080 IDH1KD tx -2%, MCF10A rerep inconclusive, HT1080NT lethal -17%, SW480 rereplic inconclusive and KB-V1 cytotox inactive.
For O=C(CSc1n[nH]c(-c2ccccn2)n1)Nc1cccc(Cl)c1 the results were KB-3-1 cytotox inconclusive, HT1080 IDH1KD tx inconclusive, MCF10A rerep 17%, HT1080NT lethal -26%, SW480 rereplic inconclusive and KB-V1 cytotox inactive.
O=[N+]([O-])c1cccc(CSc2ncnc3ccccc23)c1 was read as KB-3-1 cytotox inactive, HT1080 IDH1KD tx -11%, MCF10A rerep 6%, HT1080NT lethal 1%, SW480 rereplic inconclusive and KB-V1 cytotox inactive.
Screening N#Cc1cc2cc(Cl)ccc2[nH]c1=O returned KB-3-1 cytotox 4.6µM*, HT1080 IDH1KD tx 7%, HT1080NT lethal 9% and KB-V1 cytotox inactive.
Screening NC(=O)CC1C(=O)N(c2ccc(Cl)cc2)C(=S)N1NC(=O)c1cccc(F)c1 (configuration not stated) returned KB-3-1 cytotox inactive, HT1080 IDH1KD tx 2%, MCF10A rerep 1%, HT1080NT lethal 20%, SW480 rereplic 6% and KB-V1 cytotox inactive.
For O=C(O)c1cccc(NC(=O)c2cccc(S(=O)(=O)Nc3cccc([N+](=O)[O-])c3)c2)c1 the results were KB-3-1 cytotox inactive, HT1080 IDH1KD tx 15%, MCF10A rerep -2%, HT1080NT lethal 9%, SW480 rereplic -9% and KB-V1 cytotox inactive.
`Cc1sc2ncnc(NCC(c3ccccc3)N(C)C)c2c1C` (configuration not stated) gave KB-3-1 cytotox inactive, HT1080 IDH1KD tx -14%, MCF10A rerep 10%, HT1080NT lethal -27%, SW480 rereplic -3% and KB-V1 cytotox inactive.
Screening CCOC(=O)CC1=NN(c2ccccc2)C(=O)/C1=C\c1ccc(OC)cc1OC returned KB-3-1 cytotox inactive, HT1080 IDH1KD tx -1%, MCF10A rerep 10µM*, HT1080NT lethal -23%, SW480 rereplic inconclusive and KB-V1 cytotox inactive.
For CC1(C)CC(=O)C2=C(C1)N(c1ccc(F)cc1)C(N)=C(C#N)C2c1cccs1 (configuration not stated) the results were KB-3-1 cytotox inactive, HT1080 IDH1KD tx -1%, MCF10A rerep 18µM*, HT1080NT lethal -2%, SW480 rereplic inconclusive and KB-V1 cytotox inconclusive.
For CCN(CC)c1ccc(NC(=O)c2ccc3c(c2)OCO3)cc1 the results were KB-3-1 cytotox inconclusive, HT1080 IDH1KD tx 21µM*, MCF10A rerep -2%, HT1080NT lethal inconclusive, SW480 rereplic inconclusive and KB-V1 cytotox inconclusive.
For COc1ccc(-c2nc(C)c(CCNC(=O)c3cccs3)s2)cc1 the results were KB-3-1 cytotox inactive and KB-V1 cytotox 8.2µM*.
`O=C(O)C1C(c2ccccc2)=C1c1ccc(Br)cc1` (configuration not stated) gave KB-3-1 cytotox inactive, HT1080 IDH1KD tx 2%, HT1080NT lethal 0% and KB-V1 cytotox inactive.
`Cc1ccccc1N1CCN(c2ncnc3scc(-c4cccs4)c23)CC1` gave KB-3-1 cytotox inconclusive, HT1080 IDH1KD tx -16%, MCF10A rerep inconclusive, HT1080NT lethal 3%, SW480 rereplic 21% and KB-V1 cytotox inconclusive.
`C=CCSc1nc(-c2ccc(OC)cc2)c(C#N)c(=O)n1CC=C` gave KB-3-1 cytotox inactive, HT1080 IDH1KD tx inconclusive, MCF10A rerep 21µM*, HT1080NT lethal -33%, SW480 rereplic -2% and KB-V1 cytotox inactive.
Cc1ccc(OCC(=O)Nc2cc(-c3nn4c(C)nnc4s3)ccc2C)cc1 was read as KB-3-1 cytotox 18µM*, HT1080 IDH1KD tx 9%, MCF10A rerep -4%, HT1080NT lethal 2%, SW480 rereplic -9% and KB-V1 cytotox inconclusive.
Cn1c(NCc2ccccc2F)nc2cc(-c3ccsc3)sc2c1=O was read as KB-3-1 cytotox inconclusive, HT1080 IDH1KD tx -26%, HT1080NT lethal inconclusive and KB-V1 cytotox inconclusive.
CCN(CC)C(=O)N1CCn2c(nc3ccccc32)C1 was read as KB-3-1 cytotox inactive, HT1080 IDH1KD tx -6%, MCF10A rerep -3%, HT1080NT lethal 0%, SW480 rereplic -6% and KB-V1 cytotox inactive.
`COc1ccc(C(=O)Nc2ccc(S(=O)(=O)NC(C)(C)C)cc2)cc1[N+](=O)[O-]` gave KB-3-1 cytotox inactive, HT1080 IDH1KD tx -2%, MCF10A rerep 0.13µM*, HT1080NT lethal 0%, SW480 rereplic 9% and KB-V1 cytotox inconclusive.
`CCOC(=O)c1sc(=S)n(C)c1NC(=O)c1ccc(OC)cc1` gave KB-3-1 cytotox inactive, HT1080 IDH1KD tx 0%, MCF10A rerep -1%, HT1080NT lethal 1%, SW480 rereplic 0% and KB-V1 cytotox inactive.
`CCCC1=NN(C(=O)C(=O)Nc2ccc(Br)cc2)C(O)(C(F)(F)F)C1` (configuration not stated) gave KB-3-1 cytotox inactive, HT1080 IDH1KD tx 16µM*, MCF10A rerep 17%, HT1080NT lethal 13µM*, SW480 rereplic inconclusive and KB-V1 cytotox inactive.
